# Experimental data as given in PubChem BioAssay.
# A number with no mark means an inactive call. The list shows a part of the results. Activity calls are given as the source filed them.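 How the source made its calls, unless noted: active means mean inhibition above a cutoff equal to the average over all tested compounds plus one standard deviation (cut at about 70% in these data); inactive means the rest.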
# Assays:
# [1] = molecular target: Photoreceptor-specific nuclear receptor (Homo sapiens) (UniProt Q9Y5X4); assay: NR2E3 agonist confirmation in cells, cell-based, luminescence, CHO-S two-hybrid (AID 624378;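 active means average inhibition above a cutoff equal to the mean inhibition of all tested compounds plus one SD, cut at about 70% in these data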;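 further: 0% = DMSO in NR2E3 cells and 100% = DMSO in cells lacking NR2E3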); conditions: CHO-S mammalian two-hybrid NR2E3-NCOR, luciferase luminescence; at 3.98 µM; active compounds read high
# [2] = GAL4-VP16 reporter modulators, confirmation, counter-screen for NR2E3 agonist project, cell-based, luminescence, CHO-S, high throughput (AID 624379); conditions: CHO-S GAL4-VP16 luciferase reporter, at 3.98 µM, active compounds read high;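 further: luciferase from a UAS reporter driven by GAL4-VP16 transactivation; 0% = DMSO with VP16-transfected cells and 100% = DMSO with cells lacking VP16; higher means less reporter light so more repression of VP16 activity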
# [3] = molecular target: Receptor-interacting serine/threonine-protein kinase 2 (Homo sapiens) (UniProt O43353); assay: NOD2-RIPK2 binding disruptors, retest, confirmation, fluorescence, CHO cells, BLA complementation, triplicate (AID 624370;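 active means mean inhibition across replicates above a set limit taken from the earlier primary screen, cut at about 21% in these data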;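 further: 0% = DMSO-only wells and the high end = clavulanate BLA-blocked wells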); conditions: CCF4 FRET, at 4.98 µM, active compounds read high
# [4] = beta-lactamase reporter inhibitors in CHO cells, confirmation, artefact control for NOD2-RIPK2 interaction inhibitor project, cell-based, CHO-K1 CMV-bla, CCF4 FRET, fluorescence (AID 624371;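 active means mean inhibition above the low-control mean inhibition plus three low-control SD, cut at about 11% in these data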;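 further: 0% = DMSO only wells and 100% = clavulanate high control wells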); conditions: CCF4 FRET ratio, counterscreen, at 4.98 µM, active compounds read high
# [5] = StAR promoter reporter inhibitors, counter-screen for LRH-1 inverse agonist project, cell-based, luminescence, high throughput (AID 651611; in the data active means inhibition above about 28%); conditions: StAR promoter luciferase reporter counterscreen, at 3.6 µM, active compounds read high
# [6] = molecular target: Nuclear receptor subfamily 5 group A member 2 (Homo sapiens) (UniProt O00482); assay: LRH-1 (NR5A2) inverse agonists, retest, confirmation, cell-based, luminescence (AID 651613; in the data active means inhibition above about 42%;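 further: HEK293T cells co-transfected with LRH-1 and StAR promoter luciferase reporter; 0% = vehicle wells and 100% = parental cells lacking receptor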); conditions: cell-based LRH-1 luciferase reporter, inverse agonism; at 3.6 µM; active compounds read high
# [7] = molecular target: Steroidogenic factor 1 (Homo sapiens) (UniProt Q13285); assay: SF1 (NR5A1) inverse agonists, counter-screen for LRH-1 inverse agonist project, cell-based, luminescence, high throughput (AID 651614; in the data active means inhibition above about 44%;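 further: cells cotransfected with StAR promoter reporter and SF1 expression vector; 0% = vehicle on cells with receptor and 100% = vehicle on cells lacking receptor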); conditions: cell-based SF1 luciferase reporter, at 3.6 µM, active compounds read high
# [8] = VP16 transactivation reporter inhibitors, counter-screen for LRH-1 inverse agonist project, cell-based, luminescence, high throughput (AID 651615; in the data active means inhibition above about 33%); conditions: Gal4-VP16 luciferase reporter cells, at 3.6 µM, active compounds read high
# [9] = Gal4-VP16 luciferase reporter inhibitors, counter-screen for COUP-TFII antagonist project, cell-based, luminescence, HEK293 (AID 687007; in the data active means inhibition above about 13%); conditions: at 8.5 µM, active compounds read high
# [10] = molecular target: COUP transcription factor 2 (Homo sapiens) (UniProt P24468); assay: NR2F2 transcriptional activity inhibitors, confirmation, cell-based, luciferase reporter, HEK293, triplicate (AID 687008;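 active means mean inhibition over three repeats above a set limit taken from the earlier primary screen, cut at about 38% in these data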;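 further: 100% = cells given the luciferase reporter alone without the COUP-TF2 vector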); conditions: HEK293 NGFI-A luciferase reporter, luminescence; at 8.5 µM; active compounds read high
# [11] = test system: transactivating tegument protein VP16 (Human herpesvirus 1); assay: VP16 transactivation reporter inhibitors, counter-screen for SRC2 inhibitor project, cell-based, luminescence, single concentration (AID 652007; in the data active means inhibition above about 36%); conditions: cell-based VP16 transactivation luciferase reporter, at 8.9 µM, active compounds read high
# [12] = molecular target: Nuclear receptor coactivator 2 (Homo sapiens) (UniProt Q15596); assay: SRC2 coactivator transcriptional activity inhibitors, confirmation, cell-based, luminescence, HEK293, triplicate (AID 652008;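 active means mean inhibition above 46.5%, the solvent-only control mean plus 3 SD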;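 further: 0% = DMSO-treated cells and 100% = Gossypol at 36 µM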); conditions: HEK293 GAL4-SRC2 luciferase reporter, at 8.9 µM, active compounds read high
# Sequence of Nuclear receptor coactivator 2 (Homo sapiens) (Q15596 whole entry, looked up, the tested form may be a part): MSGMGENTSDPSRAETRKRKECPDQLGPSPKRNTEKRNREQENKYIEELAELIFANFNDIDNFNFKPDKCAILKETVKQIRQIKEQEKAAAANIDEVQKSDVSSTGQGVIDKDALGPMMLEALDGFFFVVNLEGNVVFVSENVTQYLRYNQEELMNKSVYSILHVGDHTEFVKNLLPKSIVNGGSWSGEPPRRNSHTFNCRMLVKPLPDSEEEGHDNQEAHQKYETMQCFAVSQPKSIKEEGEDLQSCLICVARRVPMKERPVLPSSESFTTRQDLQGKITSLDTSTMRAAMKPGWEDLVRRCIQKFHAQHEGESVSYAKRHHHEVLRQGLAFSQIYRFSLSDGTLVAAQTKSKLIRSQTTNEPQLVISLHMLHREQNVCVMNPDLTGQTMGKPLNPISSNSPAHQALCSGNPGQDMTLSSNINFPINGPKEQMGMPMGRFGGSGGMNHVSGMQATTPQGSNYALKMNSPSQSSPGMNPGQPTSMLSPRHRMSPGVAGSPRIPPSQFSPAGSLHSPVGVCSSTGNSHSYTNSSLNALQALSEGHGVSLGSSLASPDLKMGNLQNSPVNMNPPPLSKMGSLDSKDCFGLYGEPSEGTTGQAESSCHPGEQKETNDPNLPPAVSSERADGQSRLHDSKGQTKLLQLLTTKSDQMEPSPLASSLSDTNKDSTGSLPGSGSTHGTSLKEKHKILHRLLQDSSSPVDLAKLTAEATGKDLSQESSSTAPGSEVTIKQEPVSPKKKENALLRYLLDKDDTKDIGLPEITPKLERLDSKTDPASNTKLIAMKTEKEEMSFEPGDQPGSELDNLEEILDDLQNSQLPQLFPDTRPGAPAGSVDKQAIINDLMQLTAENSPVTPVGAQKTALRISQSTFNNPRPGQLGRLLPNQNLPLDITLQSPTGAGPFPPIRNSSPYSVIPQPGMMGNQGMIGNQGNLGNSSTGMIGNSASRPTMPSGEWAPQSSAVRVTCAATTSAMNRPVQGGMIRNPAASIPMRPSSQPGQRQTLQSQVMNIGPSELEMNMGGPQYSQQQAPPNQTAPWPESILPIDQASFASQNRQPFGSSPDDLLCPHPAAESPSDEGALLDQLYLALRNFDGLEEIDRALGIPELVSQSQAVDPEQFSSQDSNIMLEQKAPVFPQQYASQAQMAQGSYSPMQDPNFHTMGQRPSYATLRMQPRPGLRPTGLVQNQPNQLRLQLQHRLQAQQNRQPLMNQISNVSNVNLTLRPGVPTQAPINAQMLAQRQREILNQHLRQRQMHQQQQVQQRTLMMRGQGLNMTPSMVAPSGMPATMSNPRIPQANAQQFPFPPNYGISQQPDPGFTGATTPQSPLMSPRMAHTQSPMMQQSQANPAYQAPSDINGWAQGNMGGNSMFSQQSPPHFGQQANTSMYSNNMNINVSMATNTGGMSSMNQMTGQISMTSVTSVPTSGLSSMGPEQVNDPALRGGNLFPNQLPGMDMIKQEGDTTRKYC
# Sequence of COUP transcription factor 2 (Homo sapiens) (P24468 whole entry, looked up): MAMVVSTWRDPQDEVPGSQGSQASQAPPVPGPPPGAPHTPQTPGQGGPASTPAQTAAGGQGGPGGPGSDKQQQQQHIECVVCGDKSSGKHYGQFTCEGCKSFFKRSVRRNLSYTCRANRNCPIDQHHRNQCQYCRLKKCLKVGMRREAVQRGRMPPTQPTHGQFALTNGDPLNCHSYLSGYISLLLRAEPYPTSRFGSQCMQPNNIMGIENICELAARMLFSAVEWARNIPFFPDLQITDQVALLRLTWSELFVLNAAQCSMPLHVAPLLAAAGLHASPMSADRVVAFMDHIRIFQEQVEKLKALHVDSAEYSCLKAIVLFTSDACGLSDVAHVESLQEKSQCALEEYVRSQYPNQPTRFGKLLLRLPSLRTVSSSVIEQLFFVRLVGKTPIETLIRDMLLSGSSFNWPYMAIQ
# Sequence of Photoreceptor-specific nuclear receptor (Homo sapiens) (Q9Y5X4 whole entry, looked up, the tested form may be a part): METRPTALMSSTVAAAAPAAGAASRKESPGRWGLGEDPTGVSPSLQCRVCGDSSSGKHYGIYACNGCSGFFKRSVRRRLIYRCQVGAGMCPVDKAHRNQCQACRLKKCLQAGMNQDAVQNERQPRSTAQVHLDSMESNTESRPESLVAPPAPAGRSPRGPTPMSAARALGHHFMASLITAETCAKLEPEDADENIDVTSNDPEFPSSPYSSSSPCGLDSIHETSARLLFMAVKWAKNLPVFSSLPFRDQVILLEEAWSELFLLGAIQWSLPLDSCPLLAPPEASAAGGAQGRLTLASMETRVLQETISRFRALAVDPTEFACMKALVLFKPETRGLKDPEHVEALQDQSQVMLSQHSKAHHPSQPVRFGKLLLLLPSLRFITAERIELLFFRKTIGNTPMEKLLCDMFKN
# Sequence of Nuclear receptor subfamily 5 group A member 2 (Homo sapiens) (O00482 whole entry, looked up): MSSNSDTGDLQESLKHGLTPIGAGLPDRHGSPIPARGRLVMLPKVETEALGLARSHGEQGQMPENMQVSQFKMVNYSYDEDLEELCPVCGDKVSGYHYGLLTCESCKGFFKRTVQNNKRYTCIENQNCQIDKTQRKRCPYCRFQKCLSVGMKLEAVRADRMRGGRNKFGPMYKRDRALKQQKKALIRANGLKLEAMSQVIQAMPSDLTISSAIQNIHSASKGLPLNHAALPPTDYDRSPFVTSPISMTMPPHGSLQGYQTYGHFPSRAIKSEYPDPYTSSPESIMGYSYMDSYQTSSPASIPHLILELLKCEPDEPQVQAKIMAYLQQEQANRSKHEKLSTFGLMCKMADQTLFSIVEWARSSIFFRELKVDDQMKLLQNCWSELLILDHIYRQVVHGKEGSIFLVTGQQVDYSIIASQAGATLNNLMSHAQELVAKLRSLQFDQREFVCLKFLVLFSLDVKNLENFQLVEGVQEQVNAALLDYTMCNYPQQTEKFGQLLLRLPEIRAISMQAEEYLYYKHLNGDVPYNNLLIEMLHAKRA
# Sequence of Receptor-interacting serine/threonine-protein kinase 2 (Homo sapiens) (O43353 whole entry, looked up): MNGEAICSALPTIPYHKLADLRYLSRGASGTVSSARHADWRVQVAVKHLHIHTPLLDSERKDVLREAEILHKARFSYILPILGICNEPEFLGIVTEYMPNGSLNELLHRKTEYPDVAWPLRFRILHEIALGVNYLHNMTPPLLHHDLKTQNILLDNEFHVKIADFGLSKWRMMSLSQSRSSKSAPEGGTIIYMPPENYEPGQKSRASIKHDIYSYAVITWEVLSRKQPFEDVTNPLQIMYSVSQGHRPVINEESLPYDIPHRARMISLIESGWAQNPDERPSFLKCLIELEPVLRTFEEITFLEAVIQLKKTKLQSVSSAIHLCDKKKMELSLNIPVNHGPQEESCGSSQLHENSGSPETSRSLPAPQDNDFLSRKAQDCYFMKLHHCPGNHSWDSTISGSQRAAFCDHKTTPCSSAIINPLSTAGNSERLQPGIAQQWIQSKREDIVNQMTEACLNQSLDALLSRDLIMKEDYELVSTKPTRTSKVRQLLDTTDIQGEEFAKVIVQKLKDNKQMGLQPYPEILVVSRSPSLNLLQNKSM
# Sequence of Steroidogenic factor 1 (Homo sapiens) (Q13285 whole entry, looked up, the tested form may be a part): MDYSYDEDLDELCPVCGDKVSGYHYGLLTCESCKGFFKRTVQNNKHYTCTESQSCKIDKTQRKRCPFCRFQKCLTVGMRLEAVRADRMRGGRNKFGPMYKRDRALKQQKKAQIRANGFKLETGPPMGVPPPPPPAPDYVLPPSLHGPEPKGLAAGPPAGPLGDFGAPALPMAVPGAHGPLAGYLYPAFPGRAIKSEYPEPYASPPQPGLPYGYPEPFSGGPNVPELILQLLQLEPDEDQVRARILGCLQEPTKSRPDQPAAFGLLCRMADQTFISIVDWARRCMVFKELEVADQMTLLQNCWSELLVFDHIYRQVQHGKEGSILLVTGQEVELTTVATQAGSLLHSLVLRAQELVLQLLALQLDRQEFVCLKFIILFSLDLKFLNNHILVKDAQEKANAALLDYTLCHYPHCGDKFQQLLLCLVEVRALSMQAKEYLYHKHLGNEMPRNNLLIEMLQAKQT
smiles,measurement,setting,value
Cc1cccc(N2CCN(C(=O)c3cccc(S(=O)(=O)N4CCc5ccccc5C4)c3)CC2C)c1 (stereo not drawn),inhibition,[1],52%
same,inhibition,[2],49%
COc1ccc(CNS(=O)(=O)c2ccc(NC(=O)N3CCCCC3)cc2)cc1,inhibition,[1],55.3%
same,inhibition,[2],52.4%
COCCNc1nc(-n2nc(C)cc2C)nc2sc3c(c12)CCCC3,inhibition,[1],-8.21%
same,inhibition,[2],-32%
COc1ccc(S(=O)(=O)N2CCN(C(C)C(=O)Nc3ccc(C(C)C)cc3)CC2)cc1 (stereo not drawn),inhibition,[1],-2.85%
same,inhibition,[2],-0.89%
O=C(CSc1ncn[nH]1)Nc1nc(-c2cccc([N+](=O)[O-])c2)cs1,inhibition,[3],2.59%
same,inhibition,[4],3.63%
O=C1/C(=C\c2ccc([N+](=O)[O-])cc2)CS(=O)(=O)C/C1=C/c1ccc([N+](=O)[O-])cc1,inhibition,[3],91.8% (active)
same,inhibition,[4],4.33%
same,inhibition,[1],96% (active)
same,inhibition,[2],53.2%
same,inhibition,[5],2.1%
same,inhibition,[6],89.5% (active)
same,inhibition,[7],79.7% (active)
same,inhibition,[8],70.2% (active)
CNC(=O)c1sc(Nc2ccc(OCc3ccccc3)cc2)nc1C,inhibition,[1],37.7%
same,inhibition,[2],30%
COc1ccccc1-n1nnnc1S(=O)(=O)Cc1ccc(Cl)cc1,inhibition,[1],10.2%
same,inhibition,[2],19%
same,inhibition,[5],41.7% (active)
same,inhibition,[6],51.6% (active)
same,inhibition,[7],40.4%
same,inhibition,[8],34.2% (active)
N#Cc1c(-c2ccccc2)nc(SCc2cccc(C(F)(F)F)c2)[nH]c1=O,inhibition,[1],43.6%
same,inhibition,[2],30.9%
CCn1c(CNC(=O)c2cc(OC)c(OC)c(OC)c2)cc2cc(C)ccc21,inhibition,[1],85.2% (active)
same,inhibition,[2],71% (active)
same,inhibition,[9],4.19%
same,inhibition,[10],15.9%
COc1cccc(CNS(=O)(=O)c2ccc3c(c2)CC(C)N3C(=O)C2CCC2)c1 (stereo not drawn),inhibition,[1],73.3% (active)
same,inhibition,[2],58.5%
CCC(C)C(N=C1NS(=O)(=O)c2ccccc21)C(=O)N1CCC(C)CC1 (stereo not drawn),inhibition,[1],41%
same,inhibition,[2],-4.13%
Cc1cccc(NS(=O)(=O)c2ccc(-c3cnc(C4CC4)o3)cc2)c1,inhibition,[1],53.5%
same,inhibition,[2],37.9%
COc1ccc(C(=O)NC2CCCc3c2cnn3-c2cccc(C)c2C)c(OC)n1 (stereo not drawn),inhibition,[1],89.6% (active)
same,inhibition,[2],74.1% (active)
same,inhibition,[11],-6.55%
same,inhibition,[12],19.8%
O=C(Nc1nnc(-c2ccccc2)o1)c1cc(-c2cccs2)nc2ccccc12,inhibition,[1],98.3% (active)
same,inhibition,[2],12.6%
Cc1ccc(NS(=O)(=O)c2ccc(-c3coc(C)n3)cc2)c(C)c1,inhibition,[1],57.5%
same,inhibition,[2],46.7%
Cc1ccc(S(=O)(=O)N2[C@@H](c3ccc(Br)cc3)C(C(=O)O)=C[C@H]2CC2CCCC2)cc1,inhibition,[1],26.2%
same,inhibition,[2],26.5%
N#C[C@]1(S(=O)(=O)c2ccccc2)C[C@@H]2ON=C(c3cccc(Br)c3)[C@@H]2C1,inhibition,[1],88.5% (active)
same,inhibition,[2],75.2% (active)
same,inhibition,[9],2.59%
same,inhibition,[10],14.3%
Cc1ccc(OCC(=O)c2cc(C)n(Cc3ccco3)c2C)c([N+](=O)[O-])n1,inhibition,[1],67.8%
same,inhibition,[2],52.5%
same,inhibition,[11],23.6%
same,inhibition,[12],37.4%
S=C(NN=Cc1ccccn1)Nc1ccccn1,inhibition,[1],79.5% (active)
same,inhibition,[2],14.3%
O=C1C=C(c2ccnc3cc(Cl)ccc23)C[C@@H](c2ccc3c(c2)OCO3)C1,inhibition,[1],91.6% (active)
same,inhibition,[2],76.5% (active)
same,inhibition,[9],2.65%
same,inhibition,[10],44.8% (active)
CCCCCc1c(-c2ccc(OC)c(OC)c2)ncn1CCc1ccccc1OC,inhibition,[1],73.5% (active)
same,inhibition,[2],35.4%
same,inhibition,[9],4.25%
same,inhibition,[10],25.6%
CCc1cc2c(NC3CCCC3)ncnc2s1,inhibition,[1],88.5% (active)
same,inhibition,[2],64%
same,inhibition,[9],5.31%
same,inhibition,[10],29.9%
O=[N+]([O-])c1ccc(NS(=O)(=O)c2ccccc2)c(Cl)c1,inhibition,[1],77.9% (active)
same,inhibition,[2],43.9%
CC1CCCCN1S(=O)(=O)c1ccc(C(=O)Nc2nnc(-c3cccs3)o2)cc1 (stereo not drawn),inhibition,[1],49.5%
same,inhibition,[2],32%
CCOC(=O)CC1(NC(=O)c2cc(COc3cncc(Cl)c3)on2)CCCCC1,inhibition,[1],20.2%
same,inhibition,[2],44.2%
CC(=O)c1c(C)[nH]c(C(=O)COC(=O)c2cccc(S(=O)(=O)N(C)c3ccccc3)c2)c1C,inhibition,[1],23.8%
same,inhibition,[2],73.4% (active)
